Shown are actives, neighbours in structure and some others; about 3.9% of the full set was active somewhere.
aSyn UTR inh: 5' untranslated region of α-synuclein, MLPCN primary screen; alpha-synuclein 5'UTR reporter, inhibitor activity; 0.82% of 300,000 active; inhibition, % (tested at 7.5 µM); in the data active = inhibition above about 60%;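 note: H4 neuroglioblastoma cells stably carrying SNCA 5'UTR luciferase fusion; 0% = DMSO wells and 100% = positive control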
TROY signal inh: TROY signaling inhibition. Q293 LMP1-TROYcd NF-kB luciferase reporter, 4 h. inhibition, % at 10 µM. 0.98% of 360,000 active. AID 1347056;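 active = compounds whose plate-normalised and pattern-corrected inhibition of the luciferase reporter signal at the single screening dose is 50% or more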
TRAIL sens C8: sensitizes caspase-8 expressing cells to TRAIL. NB7+C8 cells + TRAIL, ATPlite viability luminescence. inhibition (viability loss, TRAIL sensitization), % at 10 µM. 1% of 360,000 active. AID 624354;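 active = compounds causing at least 50% loss of cell viability in the single-dose screen, relative to plate controls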
HSP90 refold inh: HSP90 refolding inhibition in rabbit reticulocyte lysate. inhibition, % at 5.6 µM. luciferase refolding luminescence, 3 h. AID 1789. 0.91% of 290,000 active;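 active = inhibition above the screen-wide mean plus 3 SD, computed separately per campaign, cut at about 16% in these data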;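 note: 0% = DMSO wells and 100% = 60 µM geldanamycin wells; inhibitors lower the luminescence because luciferase stays unfolded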
HIF-2a block: inhibitors of HIF-2a. inhibition, % at 18.8 µM. 0.72% of 360,000 active. 786-0 RCC cells HIF-2a reporter, luciferase luminescence, overnight. AID 624352;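 active = inhibition of the luminescence signal of 40% or more relative to plate controls, in a single-dose primary screen at 18.75 µM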
TWEAK Fn14 block: inhibitors of TWEAK-Fn14 interaction signaling; TWEAK-stimulated Fn14 reporter cells, luciferase luminescence, 8 h; inhibition, % at 10 µM; 2% of 360,000 active; in the data active = inhibition above about 50%
* hit, by the source's call; · = no result shown; ! = a repeat was not active.

SMILES	aSyn UTR inh	TROY signal inh	TRAIL sens C8	HSP90 refold inh	HIF-2a block	TWEAK Fn14 block
CCc1cc2c(COC(=O)CCNS(=O)(=O)c3cccc(C(F)(F)F)c3)cc(=O)oc2cc1O	·	21.2	53.9*	·	-12.3	10.0
COc1ccc(NC(=O)c2cc(C3CCCCN3S(=O)(=O)c3cccs3)on2)c(C)c1 (configuration not stated)	·	15.3	1.3	·	-7.4	8.0
COCCNC(=O)C[C@H]1C[C@H]2c3cc(NS(=O)(=O)c4ccc(F)cc4)ccc3O[C@H]2[C@H](CO)O1	·	0.2	-1.0	·	1.6	3.1
COc1ccc(COC(=O)C2=C(C)NC(=O)NC2c2ccc(F)cc2)cc1 (configuration not stated)	-11.0	33.1	8.5	-0.3	32.9	53.4*
CCCCCc1c(CC)ncn1CCc1ccccc1OC	·	28.8	17.4	·	-28.5	0.7
Cn1c(N)c(C(=O)CCl)c(=O)n(Cc2ccccc2)c1=O	-2.8	-3.8	90.0*	-1.2	28.0	-1.5
COC(=O)C[C@H]1CC[C@H](NC(=O)c2ccc(F)cc2)[C@@H](CO)O1	·	·	5.4	·	9.7	·
CN=c1scc(-c2ccco2)n1/N=C/c1ccc(O)c(O)c1	-242.0	3.4	38.4	16.5*	-125.5	2.9
CCN1CCN(Cc2ccc(NC(=O)c3ccc(C)c(/C=C/c4cnc(Nc5cc(N6CCNCC6)nc(C)n5)cn4)c3)cc2C(F)(F)F)CC1	110.2*	-17.2	63.1*!	-4.6	1.0	-64.1
C[C@H]1CN([C@@H](C)CO)S(=O)(=O)c2ccc(Br)cc2O[C@H]1CN(C)C(=O)Cc1ccncc1	·	-14.8	-5.0	·	7.4	-15.4
CCN(C[C@H]1N[C@@](Cc2ccccc2)(C(=O)OC)[C@H]2C(=O)N(C)C(=O)[C@@H]12)C(=O)Nc1ccc(Cl)cc1	·	-8.6	8.0	·	-1.3	-13.2
Cc1ccc(S(=O)(=O)N2CCOc3ccccc32)c(C)c1NS(C)(=O)=O	11.7	3.0	2.3	1.0	22.8	95.1*
CC(CC(=O)Nc1ccc2c(c1)c(=O)n(C)n2-c1ccccc1F)c1ccccc1 (configuration not stated)	·	8.9	18.4	·	4.1	-10.4
CCN(CC)C(=O)C1CCCN(c2ncnc3c2cnn3-c2cccc(C)c2)C1 (configuration not stated)	4.3	36.7	3.5	4.8	-13.3	50.3*
O=c1cc(-c2ccccc2)[nH]c2ccccc12	67.9*	9.9	8.0	-5.4	-22.3	-4.8
CCN(CC)c1nc(Nc2ccccc2)nc(Oc2ccc(C(=O)OC)cc2)n1	17.3	22.5	14.6	5.1	30.1	26.7
N#C/C(=C\c1cccn1S(=O)(=O)c1cccc([N+](=O)[O-])c1)S(=O)(=O)c1ccc(F)cc1	·	23.7	-3.1	·	-18.7	-3.4
N#C/C(=C/c1ccc(CNS(=O)(=O)c2ccccc2)o1)C(N)=O	-8.3	-5.5	35.2	-1.5	7.2	69.5*
CC(=O)c1ccc2c(c1)N(Cc1ccccc1)C(=O)C(C)S2 (configuration not stated)	·	-16.6	1.8	·	-1.2	-7.1
COc1ccc2[nH]c3c(c2c1)CCN1C(=O)C(CC(=O)NCCc2ccccn2)C[C@H](C(=O)N2CCCCC2)[C@@]31C (some centres not stated)	·	-4.7	1.3	·	4.6	-5.3
Nc1ncnc2c1ncn2[C@@H]1O[C@H](C(=O)N2CCC[C@@H]2C(=O)OCc2ccccc2)[C@@H](O)[C@H]1O	·	0.8	-7.6	·	15.9	-12.6
CNc1ccc(Br)cc(C(=O)/C=C/c2ccc(OC)cc2)c1=O	-34.6	3.5	-10.8	-1.1	8.8	24.2
CC1(C(=O)NS(=O)(=O)C2CC2)CCCN(C(=O)c2cccc(Cl)c2)C1 (configuration not stated)	·	-2.8	-13.0	·	12.5	-8.4
CS(=O)(=O)c1nc(-c2ccccc2)cc(C(F)(F)F)n1	-111.2	52.7*	59.0*	0.9	93.8*	46.9
COc1ccccc1-c1nnc(NC(=O)c2ccc(S(=O)(=O)N(C)C)cc2)o1	44.6	-7.0	12.7	7.3	19.1	-7.5
CCOC(=O)c1sc2nc(NC(=O)C(C)(C)C)sc2c1C	-134.6	68.1*	36.7	10.8	-230.0	64.6*
N=c1oc2cc(O)ccc2cc1C(=O)Nc1ccc(Cl)cc1	-125.9	-2.6	48.5*	2.6	-156.4	15.4
C#CCSc1nnc(CSc2nc3ccccc3s2)n1-c1ccccc1	5.3	15.0	85.8*	5.8	9.6	19.1
CN1CCCN(c2ncnc3scc(-c4ccc(F)cc4)c23)CC1	15.3	19.9	0.5	-2.6	17.2	0.2
COc1cc(/C=N/N=C(/N)c2nonc2N)cc(Br)c1OCc1ccccc1C	-14.9	-34.1	12.8	7.1	-19.0	-18.2

High-throughput results from PubChem.
